# Assay results from PubChem BioAssay AID2314 (National Center for Advancing Translational Sciences (NCATS), 2010).
# Several values for one entry are separate records, joined by “and”; a condition that tells them apart may be missing. Equal values may be shown once. About 37,000 (12%) of roughly 300,000 compounds were called active. The sample as a whole holds a higher share of actives than the screen did. A number with no mark means an inactive call. No stated cut-off is given here; in the data, active means max response mostly above about 13% (no sharp cut-off); inactive means mostly below about 14%.
# Assay: Cycloheximide Counterscreen for Small Molecule Inhibitors of Shiga Toxin; further: read at 38.3 µM for the half of the compounds with a filed dose; 0% is about no effect
# Conditions: cell reporter, cycloheximide protein synthesis inhibition counterscreen; active compounds read high
row,SMILES,max response
1,Cc1ccc(CN2CCC(N3CCC(C(=O)NCC4CCCO4)CC3)CC2)o1 (stereo not given),4.92%
2,Cc1ccc(C)c(Cn2cnc3c(oc4ccccc43)c2=O)c1,20.1% (active)
3,Cc1ccc(NC(=O)CN(C)C(=O)COC(=O)C(C)(C)Oc2ccc(Cl)cc2)cc1,-3.38%
4,Cc1ccc(NC(=O)c2cc(-c3ccc(C)o3)nc3ccccc23)nc1,-0.954%
5,CCCCN1C(=O)C(C)=C(C)C1OCCc1ccc(OC)c(OC)c1 (stereo not given),-1.75%
6,Cc1nnc(C)c2c(C)n(N)c(C)c12,-2.66%
7,CCC1CCCCN1C(=S)Nc1ccc(C(C)=O)cc1 (stereo not given),8.58% (active)
8,O=C1OC2(CCCCC2)CC2=C1C1O[C@](c3ccsc3)(Cc3ccccc31)O2,-3.19%
9,O=C(c1ccc(S(=O)(=O)N2CCCC2)cc1)N1CCN(c2ccccc2F)CC1,-1.05%
10,Cc1cc2cc(CNC(=O)c3cccs3)ccc2[nH]1,24.1% (active)
11,Cc1ccc(S(=O)(=O)NC2CCCCCC2)cc1C(N)=O,-1.91%
12,CCCCCNC(=O)Cc1ccc(OC)cc1,-1.71%
13,CC(C)c1nnc(NC(=O)C2CC(=O)N(CCc3ccc(F)cc3)C2)s1 (stereo not given),-6.02%
14,N/C(=N\OC(=O)Cc1ccc([N+](=O)[O-])cc1)c1ccccn1,61.5% (active)
15,CC(C)(C)n1nc2c(c1NC(=O)c1cc3ccccc3o1)CSC2,9.15%
16,Cn1c(=O)c2cn(-c3cccc4ccccc34)cc2n(C)c1=O,18.7%
17,CCOC(=O)N1CCN(Cc2nc3cc(NC(=O)CC)ccc3n2CC)CC1,-2.89%
18,O=C(Cc1cccs1)N1CCCC(c2nc(-c3ccc(S(=O)(=O)N4CCCC4)cc3)no2)C1 (stereo not given),-2.82%
19,O=C(CN1CCN(c2ccccn2)CC1)NC1CCCCC1,9.34%
20,Cc1cccc(N(C(=O)Cn2nnc(-c3ccc(C)o3)n2)C(C(=O)NC2CCCC2)c2ccncc2)c1 (stereo not given),1.36%
21,CCOc1ccc(C(=O)Nc2ccc(CN3CCOCC3)cc2)cc1Cl,6.5%
22,COc1ccc(OCCNS(=O)(=O)Cc2ccccc2)cc1,-3.58%
23,CN(CCc1ccccn1)C(=O)c1ccc(OC2CCN(Cc3ccccn3)CC2)cc1,0.254%

row,SMILES,max response
1,COc1c(O)cc2oc(-c3ccc(O)c(O)c3)cc(=O)c2c1O,43% (active) and 45.2% (active)
2,CCCC(O)(CCC)C(=O)NN(C(=O)CCl)c1cccc(C)c1,4.6%
3,O=C(CSc1ccc(-c2ccccn2)nn1)Nc1ccccc1,20% (active)
4,COCCn1c(=S)[nH]c2cc(C(=O)NCCc3ccc(OC)c(OC)c3)ccc2c1=O,-1.71%
5,O=C(CSc1nc(C2CC2)nc2ccccc12)Nc1cccc(O)c1,-1.26%
6,COc1ccc(NC(=O)CCC(=O)Nc2nnc(C3CCCCC3)s2)cc1,-3.75%
7,Cn1c(=O)c2c(nc(NCCNC(=O)c3ccco3)n2Cc2ccccc2F)n(C)c1=O,-1.04%
8,CCc1ccccc1NC(=O)CCOc1ccccc1,0.846%
9,O=C(CSCc1ccccc1)Nc1ccccc1,54.4% (active)
10,O=C(Cn1ncc(N2CCCC2)c(Br)c1=O)c1ccc(Cl)cc1,21.9% (active)
11,COc1ccc(N2CCN(C(=O)CSc3nc4cc(OC)c(OC)cc4cc3C#N)CC2)cc1,2.1%
12,CCCCOc1ccc(C(=O)NCc2ccco2)cc1,27.4% (active)
13,Cc1cccc(C(=O)Nc2ccc(C(=O)N/N=C/c3cccc(C)n3)cc2)c1,5.54%
14,O=C(CCCOc1ccc(Cl)cc1Cl)NNC(=O)C1CCC1,3.02%
15,CC(C)OCCCNC(=O)c1ccc(C2SCC(=O)N2Cc2ccco2)cc1 (stereo not given),-3.14%
16,COc1cc(/C=N\Nc2nc(-c3cccs3)c(NC(C)=O)s2)ccc1O,17.1% (active)
17,Cc1cc(Oc2ccc(Cl)cc2)nc(SCC(=O)c2ccccc2)n1,0.695%
18,O=C(NC1Cc2ccccc2C1)c1cc(COc2cccc(C(F)(F)F)c2)on1,-3.57%
19,Cc1c(S(=O)(=O)N2CC(C)CC(C)C2)c(=O)n(C)c(=O)n1C (stereo not given),-2.35%
20,Cc1ccc2c(c1)N(S(=O)(=O)c1cc(-c3cc(C)no3)ccc1C)CCO2,1.76%
21,COC(=O)C(NC(C)=O)(Nc1nc2c(s1)CCCC2)C(F)(F)F (stereo not given),-2.42%
22,CCCCCCCCCOC1OC(CO)C(O)C(O)C1NC(C)=O (stereo not given),2.49%
23,S=C(Nc1ccc2c(c1)OCO2)N1CCCC1,25.6% (active)

row,SMILES,max response
1,Cc1ccc2nc(COc3ccc(N(C)S(=O)(=O)c4ccccc4)cc3)cc(=O)n2c1,-1.15%
2,CCOC(=O)C(=O)Nc1nc(-c2ccccc2)c(CC)s1,-3.08%
3,Cc1ccc(N2CCN(c3ccc(C)cc3)C2c2ccccn2)cc1,21.8% (active)
4,CCc1ccc(-c2cc(C(=O)NCc3ccco3)c3ccccc3n2)s1,14.1%
5,COc1cc(CNCCN(C)C)ccc1OCc1c(F)cccc1Cl,-2.65%
6,COc1cc2c(cc1OC)C(C)N(S(=O)(=O)c1cnc(Cl)c(Cl)c1)CC2 (stereo not given),11.2%
7,CCOC(=O)/C(=N\Nc1ccccc1[N+](=O)[O-])c1csc(Nc2ccccc2)n1,11.6%
8,O=C(Nc1cccc(F)c1)c1coc(=O)c(Br)c1,22.1% (active)
9,COc1ccc(NC(=O)C(C)SCc2ccccc2)cc1 (stereo not given),23%
10,C=CCc1cc(C)ccc1OCCCn1ccnc1,-0.408%
11,CC(=O)OC(C(=O)NCCc1ccccc1)c1cccnc1 (stereo not given),-0.715%
12,Cc1cc(-c2ccc(S(=O)(=O)N3CCN(c4cccc(C(F)(F)F)c4)CC3)s2)on1,1.18%
13,COc1cc(/C=N/Nc2nc3ccccc3s2)ccc1O,72.3% (active)
14,Cc1cc(C)cc(NC(=O)CN2C(=O)c3ccccc3C2=O)c1,-2.91%
15,FC(F)(F)C1CCCN(c2nsc3ccccc23)C1 (stereo not given),-4.78%
16,CCN(CC)CCN1C(=O)C(=O)/C(=C(/O)c2ccccc2)C1c1ccccc1F (stereo not given),-1.86%
17,NCCCCC(N)C(=O)O (stereo not given),-7.46%
18,COc1cc(/C=C2/C(=O)ON=C2C)ccc1OCc1cccc(F)c1,27.9%
19,O=C(Nc1ccc(Br)cn1)C1CCN(S(=O)(=O)c2cccs2)CC1,2.63%
20,O=C(NCCCN1CCOCC1)c1cnn2c(-c3ccccc3)cc(-c3ccccc3)nc12,-2.91%
21,CCN(CCn1cccn1)Cc1nc(-c2ccc(C(=O)OC)cc2)no1,-4.94%
22,O=C1[C@@H]2C(c3cccnc3)=NO[C@@H]2C(=O)N1c1ccc(Cl)cc1Cl,-1.88%
23,COc1ccccc1CN1CCCC(N2CCN(c3ccc(F)cc3)CC2)C1 (stereo not given),0.35%

row,SMILES,max response
1,Cc1cc(NC(=O)c2cccc(N3C(=O)CCC3=O)c2)no1,-2.26%
2,O=C(NCc1ccccn1)c1cnc2sccn2c1=O,-2.63%
3,C=CCN1C=C2C(=O)C(C)(OC(=O)CCc3ccccc3)C(=O)C=C2C=C1c1ccc(C#N)cc1 (stereo not given),-1.82%
4,CCn1c(SCC(=O)Nc2nccs2)nnc1-c1ccncc1,-3.78%
5,N#Cc1cccc(NC(=O)CN2CCCCCC2)c1,4.22%
6,Cc1cccc(NC(=O)Cn2cc(C(=O)c3ccco3)c3ccccc32)c1,-2.38%
7,CCc1cc(CNC(=O)CC2C(=O)NCCN2Cc2ccccc2C(F)(F)F)on1 (stereo not given),-1.48%
8,Cc1cc(C)c(OCC(=O)N/N=C/c2ccco2)c(C)c1,-3.21%
9,Nc1ccccc1Sc1ccc(C(F)(F)F)cc1[N+](=O)[O-],-0.845%
10,O=c1[nH]cnc(O)c1C(c1ccc(F)cc1)c1c(O)nc[nH]c1=O,-2.78%
11,CCCCSCCCNC(=O)C1CCC(CNS(=O)(=O)c2ccc(NC(C)=O)cc2)CC1 (stereo not given),0.78%
12,O=C(Cc1cccs1)N/N=C/c1ccc(OCc2ccccc2)cc1,-2.21%
13,COc1cccc(NC(=S)NCc2ccco2)c1,18.2% (active)
14,COc1ccc(CNc2nc3c(c(=O)[nH]c(=O)n3C)n2Cc2ccccc2)cc1,1.15%
15,CCC1CCCCN1CCCNC(=O)c1cc2c(Cl)nc3ccccc3c2s1 (stereo not given),-11.5%
16,O=C(Nc1nnc(S(=O)(=O)N2CCCCCC2)s1)c1cccc(Br)c1,-2.43%
17,Cc1ccc(Nc2cc(C)nc3c(C)ccc([N+](=O)[O-])c23)cc1,0.487%
18,Cc1cc2c(cc1S(=O)(=O)NCc1ccc(Cl)cc1)OCC(=O)N2,1.87%
19,CCOC(=O)N1CCN(C(=O)c2cn(C)c3ccc(S(=O)(=O)N(CC)CC)cc3c2=O)CC1,-2.19%
20,COCCCn1c(Cc2csc(Nc3cccc(Cl)c3)n2)nnc1SCC(=O)OC1CCCCC1,1.16%
21,O=C1N=C(N2CCCC2)S/C1=C\c1cccc(Br)c1,20.2% (active)
